# Records with an inconclusive call do not appear. Active and inactive are the calls of the source. No rule for the calls is given here.
# Assay: qHTS assay to identify small molecule antagonists of the estrogen related receptor signaling pathway with the pleiotropic PPARgamma coactivator (PGC) from Tox21 10K library (AID 1224841); also: actives are mostly falling curves and most rising ones were filed inactive; nearly all actives have a fitted effect of over 50% in size
# Settings: PGC/ERR reporter cell line, ONE-Glo luciferase, 18 h; series mostly up to 92.4 µM; activity, negative = inhibition: at the top concentration
# Description: U.S. Tox21 Program National Center for Advancing Translational Sciences [NCATS] NIH Chemical Genomics Center [NCGC] U.S. Environmental Protection Agency [EPA] National Institutes of Environmental Health Sciences [NIEHS] National Toxicology Program [NTP] U.S. Food and Drug Administration [FDA] Tox21 Assay Overview: Estrogen related receptors (ERRs), the first orphan nuclear receptors discovered, play an important role in the control of cellular energy metabolism. ERRs are required for high-energy production in response to the environmental challenges. The pleiotropic PPARgamma coactivator (PGC) is a major partner of ERR and a key regulator in energy homeostasis. Together they have been implicated in the etiology of metabolic disorders such as Type 2 diabetes and metabolic syndrome. ERR-alpha was also identified as an adverse marker for breast cancer progression; ERR-alpha-positive tumors have a poor prognosis. To screen and to identify environmental compounds that perturb the ERR and PGC/ERR signaling pathways could provide valuable information for potential therapeutic or preventive measures in the treatment of metabolic disease. For identifying PGC/ERR antagonists, PGC/ERR cell line (provided by NTP) has been used to screen Tox21 10K library.
# Tox21 Assay Protocol Summary: The PGC/ERR cells were dispensed at 2,000 cells/5 ul/well in 1536-well white plates using a Multidrop dispenser. After the assay plates were incubated at a 37 C/5% CO2 incubator for 6 hours, 23 nL of compounds dissolved in DMSO, positive and negative controls or DMSO only was transferred to the assay plate by a pin tool. The plates were incubated at 37 C for 18 hours. 4 ul/well of One-Glo reagent was added into the assay plates using a Flying Reagent Dispenser. After 30-minute incubation at room temperature, the luminescence intensity in the plates was measured using a ViewLux plate reader.
# % is scaled to controls: 0 for no effect and ±100 for the full control effect; potency is read from the fitted curve at half-maximal effect.
SMILES,"activity, negative = inhibition",Potency
CCN(CCN)c1cccc(C)c1,-20.6% (inactive),
Cc1cc(C)c(/C=C2\C(=O)Nc3ccccc32)[nH]1,2.93% [at 42.5 µM] (inactive),
CCc1ccc(Br)cc1,2.2% (inactive),
COc1cccc2c1C(=O)c1c(O)c3c(c(O)c1C2=O)C[C@@](O)(C(C)=O)C[C@@H]3O[C@H]1C[C@H](N)[C@H](O)[C@H](C)O1,48.1% [at 42.5 µM] (inactive),
O=C(O)CCN(C1(C(=O)NO)CCCC1)S(=O)(=O)c1ccc(Oc2ccc(F)cc2)cc1,-5.43% (inactive),
Cc1ccc(O)c(O)c1,134% (inactive),
Oc1c(I)cc(Cl)c2cccnc12,192% [at 42.5 µM] (inactive),
CCC(=O)C(=O)CC,-6.45% (inactive),
OC[C@@H](O)[C@@H](O)CO,1.48% (inactive),
CCCCCCOC(=O)C(C)CC (stereo not given),8.53% (inactive),
O=C(c1ccc(O)c(O)c1)c1ccc(O)cc1O,,68.5 µM (active)
CC(C)CCCCCOC(=O)CCS,12% (inactive),
COC(=O)c1ccccc1OC,1.69% (inactive),
CN(C)[C@@H](CCOc1cccc2ccccc12)c1ccccc1,-5.55% [at 42.5 µM] (inactive),
C[Si](Cl)(c1ccccc1)c1ccccc1,-13% (inactive),
O=C1CCc2ccc(OCCCCN3CCN(c4cccc(Cl)c4Cl)CC3)cc2N1,,11.9 µM (active)
CCCCCc1ccc(Cl)cc1,-11.1% (inactive),
Cc1ccc(-c2ccccc2)cc1,-6.15% (inactive),
CCCCCCC1CCCC(=O)O1 (stereo not given),-1.17% (inactive),
CC(C)=CCC1=C(O)c2ccccc2C(=O)C1=O,,2.42 µM (active)

SMILES,"activity, negative = inhibition",Potency
Nc1ccc(NCCO)c([N+](=O)[O-])c1,-24.1% (inactive),
CCCCCCCCCCCCOCCOCCOCCOCCOCCOCCOCCOCCOCCO,,5.31 µM (active)
COC(=O)c1ccccc1C,-0.768% (inactive),
COc1cc(/C=C/c2ccccc2)oc(=O)c1,156% (inactive),
CCCCC(CC)CN1CN(CC(CC)CCCC)CC(C)(N)C1 (stereo not given),-28.4% [at 42.5 µM] (inactive),
Cc1cccc(C)c1NC(=O)c1ccc(N)cc1,11.4% [at 42.5 µM] (inactive),
C#C[C@]1(OC(C)=O)CC[C@H]2[C@@H]3CCC4=C[C@@H](OC(C)=O)CC[C@@H]4[C@H]3CC[C@@]21C,,21.1 µM (active)
CC(=O)c1ccc(C(C)=O)cc1,-3.04% (inactive),
COc1cc(C)ccc1O,7.4% (inactive),
Nc1ccc(Oc2ccc(Cl)cc2)cc1,9.23% (inactive),
Nc1nc2c(ncn2COCCO)c(=O)[nH]1,4.03% [at 42.5 µM] (inactive),
CC1=Nc2ccccc2C1(C)C,499% (inactive),
C=CC(C)(CCC=C(C)C)OC=O (stereo not given),5.77% (inactive),
CCCCN(CCCC)CC(O)c1cc(Cl)cc2c1-c1ccc(Cl)cc1/C2=C/c1ccc(Cl)cc1 (stereo not given),-3.93% [at 42.5 µM] (inactive),
CC(C)Cn1cnc2c(N)nc3ccccc3c21,23.8% [at 19 µM] (inactive),
Cc1ccc(C(=O)O)cc1,-12% (inactive),
O=C(/C=C/c1ccccc1)OC/C=C/c1ccccc1,25.8% (inactive),
O=c1oc2cc(O)ccc2c2oc3cc(O)ccc3c12,145% (inactive),
CC1(C)[C@@H](O)CC[C@]2(C)[C@H]3C(=O)C=C4[C@@H]5C[C@@](C)(C(=O)O)CC[C@]5(C)CC[C@@]4(C)[C@]3(C)CC[C@@H]12,20.8% (inactive),
C#CC1(O)CC[C@H]2[C@@H]3CCC4=CCCC[C@@H]4[C@H]3CC[C@@]21C (stereo not given in full),-28.8% (inactive),
